Shn3 inh set2: inhibitors of Schnurri-3 3'UTR reporter in osteoblasts | Clone20 osteoblast Shn3 3'UTR firefly luciferase, 24 h | hit rate 0.52% among 360,000 | inhibition, % at 12.5 µM | AID 588674;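 active = mean inhibition of at least 75% with every replicate also reaching 75%; inconclusive = mean inhibition at least 75% but some replicate below; inactive = mean inhibition below 75%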;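 also: 0% = median of neutral control wells and 100% = pilot-screen positive control compound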
CSC inhib: blocks cancer stem cells; hit rate 1.1% among 300,000; inhibition, % at 7.5 µM; cancer stem cell-like cells viability, luminescence; AID 2717; in the data active = inhibition above about 75%; inconclusive = no clear call, values can overlap the other calls; tested in HMLE shEcad cells
Beta cell apopt: blocks beta cell apoptosis; INS-1E cytokine-induced death, ATP luminescence, 48 h; percent of positive-control rescue, neutral wells zero; protection from apoptosis, % (test concentration not listed); hit rate 0.8% among 300,000;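 active = Every replicate reaches about 75%, or at least half do and their mean reaches it too, limit read from the data; inconclusive = At least half of replicates reach the limit but their mean does not; inactive = Under half of replicates reach the limit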;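 also: 0% = cytokine-treated negative control wells and 100% = positive control rescue; higher means more ATP so stronger rescue from cytokine killing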
Calb FLC: C. albicans growth modulation with fluconazole | growth inhibition, % (test concentration not listed) | AID 1979 | C. albicans CaCi-2 (fluconazole-resistant clinical isolate) + fluconazole, Alamar Blue growth, 48 h | hit rate 0.57% among 300,000;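 active = growth inhibition above about 58% in most replicates, limit read from the data, passing the limit was not always enough; inconclusive = exactly half the replicates above a set limit; inactive = most replicates below a set limit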;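 also: all wells also contain fluconazole at 8 µg/ml as a sub-toxic cotreatment; 0% = median of DMSO wells and 100% = median of geldanamycin control wells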
PfHsp90 yeast 2: inhibits growth of yeast expressing Plasmodium falciparum Hsp90 | S. cerevisiae expressing PfHsp90, BacTiter-Glo ATP, 48 h; yeast lacking PDR1 and PDR3 efflux regulators | inhibition, % at 9.4 µM | hit rate 0.32% among 310,000 | AID 504621;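 active = every replicate shows inhibition above about 80%, whatever the replicate mean, limit read from the data; inconclusive = mean inhibition reaches the set limit but some replicate falls short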;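 also: 0% = DMSO neutral controls and 100% = 20 µM radicicol positive controls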
Numbers without * were called inactive; ? = inconclusive; . = no result given; + = active, no number. A selection: hits, their analogues and other compounds. The true share with any hit is near 2.2%.

SMILES	Shn3 inh set2	CSC inhib	Beta cell apopt	Calb FLC	PfHsp90 yeast 2
C[C@H]1CN([C@@H](C)CO)C(=O)c2cccc(NS(=O)(=O)c3cn(C)cn3)c2O[C@H]1CN(C)S(C)(=O)=O	4	-1	-7	.	13
COc1cc(C(=O)OCC(=O)NC2CC2)ccc1OCCC(C)C	8	.	-1	.	17
COc1ccc(C(=O)C(c2ccccc2)N2CCOCC2)cc1 (stereo not given)	-9	-9	0	2	9
Cc1sc(-n2c(C)cc(/C=C3\SC(=S)NC3=O)c2C)c(C#N)c1C	-33	79*	-6	46	-39
Cc1cc(C)c2sc(N(CCCN(C)C)C(=O)c3ccc(S(=O)(=O)N4CCCc5ccccc54)cc3)nc2c1	-1	101*	.	2	-27
Cc1ccc(-c2nc(NC(=O)c3nn(C)cc3[N+](=O)[O-])sc2C)cc1C	93*	.	107*	3	4
C[C@@H](CSc1ccccc1)CN1CC[C@H](O)CCC1=O	-1	-5	-3	-4	9
CCOc1cc(/C=N/Nc2cc(C)nc(-n3nc(C)cc3C)n2)ccc1O	?	25	99*	6	-25
CC1CN(c2ccc([N+](=O)[O-])c(NCCOc3ccc(Cl)cc3)c2)CC(C)N1 (stereo not given)	-9	108*	-1	-5	1
CCOc1ccc2c(c1)C(C)=CC(C)(C)N2S(=O)(=O)c1ccc(F)cc1	20	59	.	1	30
Cc1cc(C)cc(NC(=O)CN(C)CC(=O)N(CC(C)C)c2c(N)n(CC(C)C)c(=O)[nH]c2=O)c1	3	1	-5	.	-13
COc1ccc(C2=CC3=C(Br)C(=O)C(C)(OC(=O)c4ccco4)C(=O)C3=CO2)cc1 (stereo not given)	-15	-10	1	-11	+
CCCOC(=O)C[N+](C)(C)CCOC1CC2CCC1(C)C2(C)C (stereo not given)	34	-1	4	-8	-2
OC(CNCC(c1ccc(Cl)cc1Cl)c1c[nH]c2ccccc12)c1ccccc1 (stereo not given)	36	104*	68	11	.
O=C(NCC1CCCO1)c1ccc(NC(=O)c2cccc([N+](=O)[O-])c2)cc1 (stereo not given)	4	-4	.	-10	6
Cc1[nH]n(-c2ccc([N+](=O)[O-])cc2)c(=O)c1C=NCCN1CCN(C(=O)c2cccc(F)c2)CC1	4	47	48	22	84*
O=C(Nc1ccc([N+](=O)[O-])cc1)C(=O)Nc1cccc(C(=O)O)c1	86*	32	27	3	64
CC(=O)OC[C@]12CC[C@H]3[C@@](C)(CC[C@H]4C(C)(C)CCC[C@]34C)[C@@H]1CC(C1=CC(=O)OC1O)O2 (stereo not given in full)	98*	.	.	.	.
COc1ccccc1-c1noc(Cn2cc(S(=O)(=O)N3CCCC3)ccc2=O)n1	-10	0	-2	.	4
O=C(Nc1cccnc1)c1ccc(COc2ccccc2Br)cc1	16	90*	2	-17	5
CC(C)Oc1ccc(S(=O)(=O)N2CCCCC2)cc1NC(=O)CN1CCCC1c1cccs1 (stereo not given)	?	12	92*	.	3
O=C(N/N=C/c1ccccc1O)c1cccc(C(F)(F)F)c1	93*	78*	?	80*	-43
CCOC(=O)N1CCN(C(=O)CSC2=NS(=O)(=O)c3cc(F)ccc3N2)CC1	7	-4	-7	-1	.
CCO/C(C)=N/Oc1cncnc1	-14	.	.	.	.
Cc1cnc(NC(=O)CN2CCN(c3ccccn3)CC2)s1	-33	-6	79*	5	7
SMILES	Shn3 inh set2	CSC inhib	Beta cell apopt	Calb FLC	PfHsp90 yeast 2
Cc1ccc(-c2cc(C(=O)NCc3cccnc3)no2)cc1	-26	-5	1	4	.
COc1cc(Nc2nc(-c3ccccc3)c3cc(C)ccc3n2)cc(OC)c1OC	84*	?	7	26	.
CCOC(=O)c1ccc(N=C2SC(C(=O)Nc3ccc(C(=O)O)cc3)CC(=O)N2Cc2cccs2)cc1 (stereo not given)	-1	6	-2	6	2
COc1cccc(C(=O)Nc2ccc(C3CC3(Cl)Cl)cc2)c1 (stereo not given)	-9	91*	-8	-7	-16
CCN(CC)CCNc1ncnc2c1sc1nc(N3CCOCC3)c3c(c12)CC(C)(C)SC3	22	?	103*	12	8
Cc1ccc(-c2nn(-c3ccccc3)cc2/C=N/NC(=O)c2ccc(Br)o2)cc1	25	29	136*	-4	2
Cc1ccc(NC(=O)C2CCN(S(=O)(=O)c3ccc4c(c3)NC(=O)C(C)S4)CC2)cc1Cl (stereo not given)	89*	32	107*	19	-13
CCN1C/C(=C/c2ccc(OC)c(O)c2)C(=O)/C(=C/c2ccc(OC)c(O)c2)C1	-20	102*	97*	52	10
COC(=O)c1c(-c2c(Cl)cccc2Cl)noc1NC(=O)NN1CCCCC1	27	-13	-7	7	-12
CNC(=O)[C@H]1O[C@@H](n2cnc3c(NCc4cccc(I)c4)ncnc32)[C@H](O)[C@@H]1O	18	-13	-7	.	9
COc1ccc(S(=O)(=O)N2CCOCC2)cc1NC(=O)COC(=O)c1ccc([N+](=O)[O-])s1	-4	-2	-4	.	19
COc1ccc(-c2nc3ccc(Br)cn3c2Cc2cccc(Cl)c2)cc1OC	-17	.	.	.	.
CC(=O)c1ccc(-c2ccc([C@H]3[C@@H]4C=CCC[C@@]4(C)C(=O)N3Cc3ccccc3)c(F)c2)cc1	36	121*	22	-7	28
CC1(C)C=Cc2c(ccc3c2OC[C@H](c2ccc(O)cc2O)C3)O1	-15	114*	2	.	106*
O=C(NCCN1C(=O)S/C(=C\c2cccc(Cl)c2Cl)C1=O)C1=COCCO1	-8	11	-7	5	-22
CN(Cc1nc(Cc2cccc(F)c2)no1)CC1CCOCC1	9	-1	-2	-12	-19
COc1ccc(C(NC(C)=O)c2cc(Cl)c3cccnc3c2O)cc1OC (stereo not given)	89*	2	95*	-27	-28
O=C(O)CCC(=O)N1N=C(c2ccc(Br)cc2)CC1c1cccc(Br)c1 (stereo not given)	-10	-5	-3	18	-7
Cc1cccc(NC(=O)CSCC(=O)NCc2ccco2)c1	-7	-6	-4	8	-6
COc1ccc(-c2ccccc2NC(=O)C2CCCN(Cc3ccc(C)o3)C2)cc1 (stereo not given)	-1	-4	-5	6	11
COc1cc(N2C(=O)C=CC2=O)c(OC)cc1Cl	.	14	14	7	109*
CN(C)CCCNS(=O)(=O)c1ccc(N2CCC(c3ccc(Cl)cc3)=N2)cc1	.	112*	12	-1	.
CCS(=O)(=O)N1CCN(CC(=O)NC2CCCCC2)CC1	15	0	-4	0	-22
CCCCCCCCCCOC(=O)Cn1c(COc2ccccc2OC)[n+](C)c2ccccc21	89*	93*	107*	-12	-31
Fc1ccccc1CNCC1CCCO1 (stereo not given)	15	.	.	10	-5
CCCCCCSc1ccc([C@@H]2[C@@H]3C(=O)N(C)C(=O)[C@@H]3[C@]3(C(=O)OC)CCCCN23)cc1OC	6	105*	9	9	-41
O=C(O)COc1ccccc1/C=C1\C(=O)Nc2ccc(Br)cc21	-35	-9	-3	-14	35
O=C(Nc1ccc2c(c1)OCO2)c1ccc(COc2ccc3c(c2)CCC3)o1	-19	86*	-3	-1	25
COc1cccc(C(=O)Nc2ccc(C)cc2)c1	-77	4	-3	-6	-11
O=[N+]([O-])c1cccc(N=Nc2ccc(O)cc2O)c1	8	.	.	.	-154
